# Sampled rows, rich in hits. Any-hit rate of the full collection: about 6.1%.
# TSHR ag: agonists of human thyroid stimulating hormone receptor; actives 0.48% (n = 73,000); Potency, µM (doses to about 57.1 µM), actives largely listed as activators; HEK293-CNG-TSHR cells (CNG channel as cAMP sensor), membrane potential dye, cAMP; AID 926; P16473; active means well fitted activation curve with a large enough effect in the main read-out, with a control signal flat, not every such curve was filed as active; inconclusive means small, poorly fitted or top-dose-only effect, or a change in a side signal; inactive means no such curve, though single readings can be large or run the other way; reference of the percent scale not stated here;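 further: the control signal comes from parental cells without the receptor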
#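 HEK 293 cells stably expressing TSHR and a modified CNG channel, with CNG-only parental cells as counterscreen, were preloaded 60 min at room temperature with membrane potential dye containing 100 uM RO 20-1724. Compound exposure was 30 min, and depolarization was read as fluorescence at 590 nm.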
# Luciferase inh: firefly luciferase inhibition; AID 411; purified firefly luciferase, luminescence, 8 min; actives 2.2% (n = 72,000); Potency, µM (series often up to 57.1 µM), hits mostly inhibitors; further: nearly all actives have a fitted effect of over 40% in size
# Target sequence (P08659 whole entry, looked up): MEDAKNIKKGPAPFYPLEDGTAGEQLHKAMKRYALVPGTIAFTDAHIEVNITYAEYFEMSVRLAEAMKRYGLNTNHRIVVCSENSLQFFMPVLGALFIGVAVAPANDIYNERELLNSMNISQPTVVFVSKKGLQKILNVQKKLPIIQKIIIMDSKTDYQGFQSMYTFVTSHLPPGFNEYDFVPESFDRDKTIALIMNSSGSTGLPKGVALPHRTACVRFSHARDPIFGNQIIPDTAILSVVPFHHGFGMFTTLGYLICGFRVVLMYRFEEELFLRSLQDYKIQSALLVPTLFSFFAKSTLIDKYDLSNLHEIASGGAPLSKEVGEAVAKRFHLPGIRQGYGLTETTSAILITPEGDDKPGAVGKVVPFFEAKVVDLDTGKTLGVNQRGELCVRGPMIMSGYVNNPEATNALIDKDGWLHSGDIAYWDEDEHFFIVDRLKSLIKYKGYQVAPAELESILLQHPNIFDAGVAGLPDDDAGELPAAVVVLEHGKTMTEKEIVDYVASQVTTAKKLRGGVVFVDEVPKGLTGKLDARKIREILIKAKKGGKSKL
#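 Luminescence read-out after 8 min at room temperature; enzyme reaction used luciferin plus 10 uM ATP (linear range) in imidazole buffer pH 7.2 with KCl, MgCl2, Tween 20 and BSA. Each sample was run as a titration.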
# ERK AVP block: inhibitors of vasopressin-stimulated ERK signaling pathway. HEK293-V1b, vasopressin-stimulated pERK AlphaScreen. actives 0.99% (n = 72,000). Potency, µM (doses to about 57.5 µM), most hits filed as inhibitors; further: nearly all actives have a fitted effect of over 55% in size
#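 HEK293 cells stably expressing V1b receptor, preincubated 30 min at 37 °C with compound, then stimulated 5 min with 25 nM vasopressin. Phospho-ERK by AlphaScreen SureFire after 5 h RT; normalized to DMSO and vasopressin; AC50 by Hill fit.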
# GBA mod: modulators of human glucocerebrosidase | P04062 | actives 1.1% (n = 48,000) | purified enzyme, resorufin glucoside fluorescence (screen aimed at inhibitors), 20 min | Potency, µM | AID 360; in the data active means potency below about 15 µM; inconclusive means mostly about 16 µM to 33 µM;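 further: the screen sought inhibitors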
#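 Compounds titrated against 0.2 nM normal enzyme, 30 uM resorufin beta-D-glucopyranoside substrate, citrate/phosphate buffer with taurocholate and tween-20, pH 5.9. Reaction ran 20 min at room temperature; fluorescence (Ex 548/Em 600) gave AC50.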
# HEK293 cAMP ctrl: counter-screen for TSHR agonists: cAMP increase in parental HEK293 | parental HEK293 CNG cAMP sensor, membrane potential fluorescence | Potency, µM (doses to about 57.1 µM), hits mostly activators | actives 2.5% (n = 73,000) | AID 938; further: nearly all actives have a fitted effect of over 55% in size
#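 Parental HEK 293 cells stably expressing a modified CNG channel (no TSHR) report cAMP rise as membrane depolarization. Membrane potential dye with 100 uM RO 20-1724 was loaded for 60 min at room temperature, then compound added for 30 min; fluorescence read at 590 nm.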
# PK Bst: pyruvate kinase (B. stearothermophilus) modulation. Potency, µM. actives 1.2% (n = 51,000). purified pyruvate kinase, luminescence ATP production; ribose 5-phosphate activator present at AC10; in the data active means potency below about 11 µM; inconclusive means mostly about 12 µM to 25 µM;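 the screen sought inhibitors and activators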
# parental cAMP: raises cAMP in parental HEK293 cells lacking TSH receptor. activity change, negative = inhibition, % at 32.9 µM. 150 tested, under 10 active. shares compounds with TSHR ag. AID 953. parental HEK293 CNG biosensor, cAMP membrane potential fluorescence
# Numbers stand for hits; - = inactive; ? = inconclusive; . = not tested or not shown; [ ] = remark or other dose. Unless noted, the call rests on the fitted dose curve; in most records, active means well fitted curve in the direction sought with a large enough effect; inconclusive means small, poorly fitted or top-dose-only effect, or another doubt; inactive means no such curve, though single readings can be large; an effect the other way counts as inactive or inconclusive.
SMILES,TSHR ag,Luciferase inh,ERK AVP block,GBA mod,HEK293 cAMP ctrl,PK Bst,parental cAMP
CCN(CC)c1ccc(C(=S)N2CCN(c3ccccc3)CC2)cc1,-,-,32µM,-,-,-,.
Cc1onc(-c2ccccc2)c1C(=O)N1CCCSC1=Nc1ccccc1,?,-,-,.,?,-,-
NC(=O)C1(N2CCCCC2)CCN(c2nc(-c3ccccc3)cs2)CC1,-,-,-,-,-,-,.
Cc1cc(C)cc(OCC(=O)Nc2cccc(-c3nnc(-c4ccco4)o3)c2)c1,?,-,?,-,25µM,-,.
Nc1nc(Cl)cc(NCCO)n1,-[11.4 µM],-[11.4 µM],-[11.5 µM],.,-[11.4 µM],.,.
O[C@@H](c1cc(-c2ccccc2)nc2c1ccc1ccccc12)[C@@H]1CCCCN1,-[11.4 µM],-[11.4 µM],-[11.5 µM],.,-[11.4 µM],.,.
CCSCCOC(=O)C1=C(C)N(C)C(=O)NC1c1cc(OC)ccc1OC (stereo not given),25µM,-,?,.,-,.,-
C=COCC1CN2C(CCC(C)C2c2ccc(Br)cc2)C(=O)O1 (stereo not given),?,.,-[11.5 µM],.,?,.,.
CCOC(=O)c1cccc(NC(=O)C2CCCN2S(=O)(=O)c2cccc3cccnc23)c1 (stereo not given),-,-,-,.,-,.,.
Cc1cc(NCCCN2CCOCC2)n2ncc(-c3ccccc3)c2n1,-[11.4 µM],13µM,-,-,-,.,.
Cc1ccc(CNC(=O)C2c3ccccc3C(=O)N(C)C2c2c[nH]c3ccccc23)o1 (stereo not given),?,-,-,-,25.1µM,-,.
CCc1cc(=O)oc2cc(C)c3c(C)coc3c12,-,-,-,-,-,-,.
COC(=O)c1ccc(C(NC(=O)OCc2ccccc2)/C(C)=C/[C@@H](C)C(=O)NCc2nn(-c3ccccc3)nc2C)cc1 (stereo not given in full),?,.,-,.,?,.,.
CCc1cc(-c2[nH]ncc2-c2ccc3c(c2)OCO3)c(O)cc1O,?,-,?,-,25µM,-,.
COc1ccc(CNc2nc(-c3cccc(NS(C)(=O)=O)c3)nc3ccccc23)c(OC)c1,?,-[2.29 µM],-,.,?,.,.
CN(C)c1ncc2nc(-c3cccc(C#N)c3)c(=O)n(CCC#N)c2n1,-,-[11.4 µM],-,.,-,.,.
Cc1oc(-c2cccc(Cl)c2)nc1CN1CCCC(C(=O)NC(C)c2ccc3c(c2)OCCO3)C1 (stereo not given),-,-,?,.,-,.,-
Cc1nn(-c2ccccc2)c(C)c1C(=O)OCC(=O)c1c(N)n(CC(C)C)c(=O)n(C)c1=O,?,-,?,-,16µM,-,.
CCC(C)c1ccc(O)c(NC(=O)c2cccnc2)c1 (stereo not given),-[11.4 µM],-,-,-,-,-,.
O=C(CCCCCn1c(=S)[nH]c2cc3c(cc2c1=O)OCO3)N1CCN(C(=O)c2ccco2)CC1,-,-,-,?,-,-,.
O=C(Nc1ccc(NC(=O)c2ccco2)nc1)c1cccnc1,-,25.1µM,-,-,-,.,.
Cc1cc2nc(-c3ccc(NC(=O)C(C)C)cc3)oc2cc1C,-,-,-,.,-,.,.
Cc1cc(C(=O)OCC(=O)N2CC(C)CC(C)C2)c(C)o1 (stereo not given),-,-,-,-,-,-,.
COc1ccccc1N1CCN(C(c2ccc(F)cc2)c2nnnn2C(C)C)CC1 (stereo not given),?,-,-,-,?,-,.
COc1ccc(OCC2CC3C(CCC(C)C3c3ccc(Br)cc3)C(=O)O2)cc1 (stereo not given),?,.,-[11.5 µM],.,?,.,.
C/C=C/OC(=O)NC(c1ccccc1)[C@]1(C(C)=O)CCOC1=O (stereo not given in full),?,.,-[11.5 µM],.,?,.,.
Cc1cc(SCNC(=O)c2ccccc2)ncn1,-,-,-,.,-,.,-
Cc1nc2c3cnn(-c4ccccc4)c3ncn2n1,-,-,-,-,-,.,.
COc1cc2ccc([C@H](C)NCC#N)cc2cc1OC,-[11.4 µM],-[11.4 µM],-[11.5 µM],.,-[11.4 µM],.,.
Cc1onc(-c2ccccc2)c1C(=O)N1CCCN(C(=O)c2c(-c3ccccc3)noc2C)CC1,-,-,-,-,-,-,.

# Screening data: PubChem BioAssay, National Center for Advancing Translational Sciences (NCATS)
